Data as given in the supplement of paper PMC7184167.
Structures can show the parent of a compound that is named as a salt.

These compounds were tested on replication-induced senescent mouse newborn dermal fibroblasts (NBF) (assay: relative cell viability of senescent cells (fraction); higher = less killing of senescent cells). Settings: 1 µM; 3 days.
Method: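 Replication-induced senescent newborn mouse skin fibroblasts (NBFs) in 24-well plates were treated with a Selleck FDA-approved drug library at 1 µM for 3 days.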

In order of rising relative cell viability:
1. COc1cc(Nc2c(C#N)cnc3cc(OCCCN4CCN(C)CC4)c(OC)cc23)c(Cl)cc1Cl [Bosutinib (SKI-606)]  0.0801
2. NC(=O)c1ccc(I)c([N+](=O)[O-])c1 [Iniparib (BSI-201)]  0.209
3. Nc1ncn([C@H]2C[C@H](O)[C@@H](CO)O2)c(=O)n1 [Decitabine]  0.211
4. CC(=O)O[C@H]1C(=O)[C@@]2(C)[C@H]([C@H](OC(=O)c3ccccc3)[C@]3(O)C[C@H](OC(=O)[C@H](O)[C@@H](NC(=O)c4ccccc4)c4ccccc4)C(C)=C1C3(C)C)[C@]1(OC(C)=O)CO[C@@H]1C[C@@H]2O [Paclitaxel]  0.398
5. Nc1ccccc1NC(=O)c1ccc(CNC(=O)OCc2cccnc2)cc1 [Entinostat (MS-275)]  0.536
6. COc1ccc(-c2nc3cc(C4=NNC(=O)CC4C)ccc3[nH]2)cc1 (stereo not given) [Pimobendan]  0.639
7. CN(Cc1cnc2nc(N)nc(N)c2n1)c1ccc(C(=O)N[C@@H](CCC(=O)O)C(=O)O)cc1 [Methotrexate]  0.692
8. Nc1ncnc2c1ncn2[C@@H]1O[C@H](CO)[C@@H](O)[C@@H]1O [Vidarabine]  0.744
9. CS(=O)(=O)CCNCc1ccc(-c2ccc3ncnc(Nc4ccc(OCc5cccc(F)c5)c(Cl)c4)c3c2)o1  0.746
10. COc1cc2c(Oc3ccc(NC(=O)C4(C(=O)Nc5ccc(F)cc5)CC4)cc3F)ccnc2cc1OCCCN1CCOCC1  0.757
11. COc1cc(/C=C/C(=O)CC(=O)/C=C/c2ccc(O)c(OC)c2)ccc1O [Curcumin]  0.768
12. Cn1c(=O)c2nc[nH]c2n(C)c1=O [Theophylline]  0.828
13. CC(=O)OCC(=O)NCCCOc1cccc(CN2CCCCC2)c1 [Roxatidine Acetate HCl]  0.897
14. CC(C)(C)c1cc(NC(=O)Nc2ccc(-c3cn4c(n3)sc3cc(OCCN5CCOCC5)ccc34)cc2)no1 [Quizartinib (AC220)]  0.955
15. CN(C)CCOc1ccc(/C(=C(/CCCl)c2ccccc2)c2ccccc2)cc1 [Toremifene Citrate]  0.956
16. COc1cccc2c1C(=O)c1c(O)c3c(c(O)c1C2=O)CC(O)(C(=O)CO)CC3OC1CC(N)C(O)C(C)O1 (stereo not given) [Doxorubicin (Adriamycin) HCl]  0.957
17. C[C@](N)(Cc1ccc(O)c(O)c1)C(=O)O [Methyldopa]  0.971
18. CCOc1cc(CC(=O)N[C@@H](CC(C)C)c2ccccc2N2CCCCC2)ccc1C(=O)O [Repaglinide]  0.978
19. C[C@]12C=CC(=O)N[C@@H]1CC[C@@H]1[C@@H]2CC[C@]2(C)[C@@H](C(=O)Nc3cc(C(F)(F)F)ccc3C(F)(F)F)CC[C@@H]12 [Dutasteride]  0.986
20. COc1ccccc1OCC(O)CN1CCN(CC(=O)Nc2c(C)cccc2C)CC1 (stereo not given) [Ranolazine]  0.994
21. OCCN(CCO)c1nc(N2CCCCC2)c2nc(N(CCO)CCO)nc(N3CCCCC3)c2n1 [Dipyridamole]  1
22. CN/C(=N\CCSCc1nc[nH]c1C)NC#N [Cimetidine]  1.01
23. COC(=O)c1ccc2c(C(=Nc3ccc(N(C)C(=O)CN4CCN(C)CC4)cc3)c3ccccc3)c(O)[nH]c2c1 [Nintedanib (BIBF 1120)]  1.01
24. CCOc1cc2ncc(C#N)c(Nc3ccc(F)c(Cl)c3)c2cc1NC(=O)/C=C/CN(C)C [Pelitinib (EKB-569)]  1.01
25. O=NN(CCCl)C(=O)NC1CCCCC1 [Lomustine]  1.02
26. CN(CCOc1ccc(NS(C)(=O)=O)cc1)CCc1ccc(NS(C)(=O)=O)cc1 [Dofetilide]  1.02
27. COc1c(N2C[C@@H]3CCCN[C@@H]3C2)c(F)cc2c(=O)c(C(=O)O)cn(C3CC3)c12 [Moxifloxacin HCl]  1.03
28. Cc1nc2n(c(=O)c1CCN1CCC(c3noc4cc(F)ccc34)CC1)CCCC2O (stereo not given) [Paliperidone]  1.04
29. Nc1cccc2c1CN(C1CCC(=O)NC1=O)C2=O (stereo not given) [Lenalidomide (CC-5013)]  1.04
30. COc1ccc2[nH]cc(CCNC(C)=O)c2c1 [Melatonin]  1.05
31. CCn1cc(C(=O)O)c(=O)c2cc(F)c(N3CCNCC3)nc21 [Enoxacin]  1.05
32. C[C@H]1[C@H](NC(=O)/C(=N\OC(C)(C)C(=O)O)c2csc(N)n2)C(=O)N1S(=O)(=O)O [Aztreonam]  1.06
33. CC(C)OC(=O)C(C)(C)Oc1ccc(C(=O)c2ccc(Cl)cc2)cc1 [Fenofibrate]  1.06
34. COc1ccc(C2CNC(=O)C2)cc1OC1CCCC1 (stereo not given) [Rolipram]  1.07
35. COc1ccc(CC2c3cc(OC)c(OC)cc3CC[N+]2(C)CCC(=O)OCCCCCOC(=O)CC[N+]2(C)CCc3cc(OC)c(OC)cc3C2Cc2ccc(OC)c(OC)c2)cc1OC (stereo not given) [Atracurium Besylate]  1.07
36. C[C@@H](O[C@H]1OCCN(Cc2n[nH]c(=O)[nH]2)[C@H]1c1ccc(F)cc1)c1cc(C(F)(F)F)cc(C(F)(F)F)c1 [Aprepitant]  1.08
37. COc1cc([C@@H]2c3cc4c(cc3[C@@H](O[C@@H]3O[C@@H]5CO[C@@H](c6cccs6)O[C@H]5[C@H](O)[C@H]3O)[C@H]3COC(=O)[C@H]23)OCO4)cc(OC)c1O [Teniposide]  1.08
38. C[C@]12CC[C@@H]3c4ccc(O)cc4CC[C@H]3[C@@H]1CC[C@@H]2O [Estradiol]  1.13
39. OCCOCCN1CCN(C2=Nc3ccccc3Sc3ccccc32)CC1 [Quetiapine Fumarate]  1.13
40. Clc1ccc(C(c2ccccc2Cl)C(Cl)Cl)cc1 (stereo not given) [Mitotane]  1.16
